Measurements reported in the supplement of paper PMC13380429.

Test system: Vero E6 infected with SARS-CoV-2
Test: inhibition of SARS-CoV-2 cytopathic effect; higher = more antiviral protection, active = above 15
Details: 48 h

Measured: inhibition of SARS-CoV-2 cytopathic effect

Cn1cnc([N+](=O)[O-])c1Sc1ncnc2[nH]cnc12 [azathioprine]
inactive: 1 nM -3.67% | 8.33 nM 2.21% | 100 nM 2.74% | 833.33 nM 3.46% | 10000 nM -3.46%

CN1[C@@H]2CC[C@H]1C[C@@H](OC(=O)c1cc(Cl)cc(Cl)c1)C2 [bemesetron]
inactive: 1 nM -0.2% | 8.33 nM 0.56% | 100 nM 0.85% | 833.33 nM 0.1% | 10000 nM 2.26%

CCOC(=O)[C@H]1O[C@@H]1C(=O)N[C@@H](CC(C)C)C(=O)NCCC(C)C [aloxistatin]
inactive: 1 nM 0.43% | 8.33 nM -1.01% | 100 nM 0.39% | 833.33 nM -0.54% | 10000 nM 11.2%

CCCCCCCCCCCCCCCC[N+](C)(C)CCN(Cc1ccc(OC)cc1)c1ncccn1 [thonzonium]
inactive: 1 nM -1.08% | 8.33 nM -1.07% | 100 nM 3.19% | 833.33 nM -1.67% | 10000 nM -15.8%

COc1ccc(CCN)cc1OC [homoveratrylamine]
inactive: 1 nM 0.49% | 8.33 nM 7.09% | 100 nM 12.7% | 833.33 nM 5.43% | 10000 nM 11.1%

Cc1ccc(C(=O)Nc2ccc(CN3CCN(C)CC3)c(C(F)(F)F)c2)cc1C#Cc1cnc2cccnn12 [ponatinib]
inactive: 1 nM 0.65% | 8.33 nM 1.8% | 100 nM 5.2% | 833.33 nM 1.27% | 10000 nM -10.9%

CC(C)c1cc(C(C)C)c(CC(=O)NS(=O)(=O)Oc2c(C(C)C)cccc2C(C)C)c(C(C)C)c1 [avasimibe]
inactive: 1 nM -2.41% | 8.33 nM 1.3% | 100 nM -0.91% | 833.33 nM -2.68% | 10000 nM -1.52%

O[C@@H](CN1CCNCC1)Cn1c2ccc(Br)cc2c2cc(Br)ccc21 [BAX-channel-blocker]
inactive: 1 nM 10.2% | 8.33 nM 4.29% | 100 nM 2.27% | 833.33 nM 2.49% | 10000 nM -21.9%

Cc1ccc(/C=N/NC(=O)c2ccccc2Oc2ccccc2)o1
inactive: 1 nM -1.75% | 8.33 nM -0.44% | 100 nM -0.55% | 833.33 nM 0.13% | 10000 nM 0.97%

COC(=O)Nc1ccc(-c2nc(N3CCOCC3)c3cnn(C4CCN(Cc5cccnc5)CC4)c3n2)cc1
inactive: 1 nM -4.18% | 8.33 nM -1.95% | 100 nM 3.87% | 833.33 nM -4.82% | 10000 nM -2.6%

NCC(O)(CS(=O)(=O)O)c1ccc(Cl)cc1 (stereo not given) [2-hydroxysaclofen]
inactive: 1 nM 0.19% | 8.33 nM 1.62% | 100 nM -0.08% | 833.33 nM 3.7% | 10000 nM 0.53%

C#C[C@]1(O)CC[C@H]2[C@@H]3CCC4=CC(=O)CC[C@@H]4[C@H]3CC[C@@]21C [Norethindrone (Norethisterone)]
inactive: 1 nM -1.49% | 8.33 nM -0.9% | 100 nM -1.69% | 833.33 nM 1.37% | 10000 nM 2.33%

CNc1nc(-c2ccc3c(N)n[nH]c3c2)cc(N2C[C@@H](C(=O)NC3CCCCC3)CC[C@H]2C)n1
inactive: 1 nM 2.6% | 8.33 nM 3.93% | 100 nM 1.23% | 833.33 nM 0.1% | 10000 nM -5.35%

O=C(C(c1ccccc1)c1ccccc1)N1CCN(CC(O)COc2cccc3ncccc23)CC1 (stereo not given) [dofequidar]
inactive: 1 nM -0.98% | 8.33 nM 4.84% | 100 nM -1.1% | 833.33 nM -0.87% | 10000 nM 1.44%

COc1ccc(C(=O)N2CCCc3cc(C4=NNC(=O)SC4C)ccc32)cc1OC (stereo not given)
inactive: 1 nM -1.28% | 8.33 nM 2.27% | 100 nM 0.07% | 833.33 nM 0.74% | 10000 nM 4.36%

BrC1C(Br)C(Br)C(Br)C(Br)C1Br (stereo not given) [1,2,3,4,5,6-hexabromocyclohexane]
inactive: 1 nM -2.03% | 8.33 nM -1.15% | 100 nM -1.07% | 833.33 nM -1.96% | 10000 nM 9.07%

CC12CCC(CC1=O)C2(C)C (stereo not drawn) [camphor-(+)]
inactive: 1 nM 1.23% | 8.33 nM 0.085% | 100 nM -0.16% | 833.33 nM 1.82% | 10000 nM -0.53%

CNc1ncnc2c1ncn2[C@@H]1O[C@H](CO)[C@@H](O)[C@H]1O [N6-methyladenosine]
inactive: 1 nM 1.25% | 8.33 nM 1.97% | 100 nM -1.29% | 833.33 nM 0.63% | 10000 nM 2.03%

CC(O)CN1CCN(CC(=O)[O-])CCN(CC(=O)[O-])CCN(CC(=O)[O-])CC1.[Gd+3] (stereo not given) [gadoteridol]
inactive: 1 nM 0.66% | 8.33 nM -0.76% | 100 nM 0.17% | 833.33 nM 0.32% | 10000 nM -3.99%

C[C@@H](O)[C@H](N)C(=O)N1CCC[C@H]1C(=O)N1CCC[C@H]1C(=O)N[C@H](C(N)=O)[C@@H](C)O [rapastinel]
inactive: 1 nM -2.84% | 8.33 nM -5.74% | 100 nM 0.55% | 833.33 nM -1.01% | 10000 nM -0.06%

CCn1cc(C(=O)O)c(=O)c2cnc(N3CCNCC3)nc21 [pipemidic-acid]
inactive: 1 nM 0.65% | 8.33 nM 2.63% | 100 nM 1.17% | 833.33 nM -0.86% | 10000 nM 1.68%

Cl/C(=C\n1cncn1)c1ccc(Cl)cc1Cl [loreclezole]
inactive: 1 nM 0.42% | 8.33 nM -1.72% | 100 nM -2.63% | 833.33 nM -0.72% | 10000 nM -1.41%

CN1CCC(OC(c2ccccc2)c2ccccc2)CC1 [diphenylpyraline]
inactive: 1 nM 0.97% | 8.33 nM 0% | 100 nM 0% | 833.33 nM 0.39% | 10000 nM -1.64%

O=C(O)c1c2ccccc2cc2ccccc12 [9-anthracenecarboxylic-acid]
inactive: 1 nM -4.6% | 8.33 nM 2.11% | 100 nM 0.63% | 833.33 nM 1.03% | 10000 nM -2.02%

O=C(O)c1ccc(-c2c[nH]c3ncc(-c4ccccc4)cc23)cc1C1CCCC1
inactive: 1 nM 4.37% | 8.33 nM 5.26% | 100 nM 0.74% | 833.33 nM 1.88% | 10000 nM -0.09%

CNC(=N)NC(=O)Nc1c(C)cccc1C [lidamidine]
inactive: 1 nM 0.93% | 8.33 nM 2.74% | 100 nM 3.39% | 833.33 nM 3.62% | 10000 nM -2.49%

CC(C)(C)C(=O)NCCCC(=O)O [pivagabine]
inactive: 1 nM 0.01% | 8.33 nM -1.15% | 100 nM -1.01% | 833.33 nM 0.86% | 10000 nM -0.03%

O=c1[nH]nc2c3c(cccc13)N=C(CN1Cc3ccccc3C1)N2
inactive: 1 nM 0.7% | 8.33 nM -0.79% | 100 nM 0.78% | 833.33 nM 0.24% | 10000 nM 1.13%

CS(=O)(=O)CCNCc1ccc(-c2ccc3ncnc(Nc4ccc(OCc5cccc(F)c5)c(Cl)c4)c3c2)o1 [lapatinib]
inactive: 1 nM -1.4% | 8.33 nM 0.42% | 100 nM -3.11% | 833.33 nM -11.4% | 10000 nM -7.81%

CCc1ccc(C(=O)C(C)CN2CCCCC2)cc1 (stereo not given) [eperisone]
inactive: 1 nM 0.14% | 8.33 nM 2.24% | 100 nM 3.36% | 833.33 nM 4.7% | 10000 nM 2.77%

Clc1ccccc1C(c1ccccc1)(c1ccccc1)n1cccn1
inactive: 1 nM 2.55% | 8.33 nM 1.8% | 100 nM -0.74% | 833.33 nM 1.1% | 10000 nM 0.33%

NC(=O)c1ccccc1O [salicylamide]
inactive: 1 nM -0.95% | 8.33 nM 2.62% | 100 nM 5.65% | 833.33 nM 3.83% | 10000 nM 0.13%

CC(=O)O[C@H]1C[C@H](O[C@H]2[C@@H](O)C[C@H](O[C@H]3[C@@H](O)C[C@H](O[C@H]4CC[C@@]5(C)[C@H](CC[C@@H]6[C@@H]5C[C@@H](O)[C@]5(C)[C@@H](C7=CC(=O)OC7)CC[C@]65O)C4)O[C@@H]3C)O[C@@H]2C)O[C@H](C)[C@H]1O[C@@H]1O[C@H](CO)[C@@H](O)[C@H](O)[C@H]1O [lanatoside-C]
inactive: 1 nM 0.4% | 8.33 nM -0.46% | 100 nM -8.78% | 833.33 nM -9.54% | 10000 nM -11.4%

C/C=C(/C)C(=O)O[C@H]1[C@H](OC(C)=O)[C@@]2(CO)C(CC1(C)C)C1=CCC3[C@@]4(C)CCC(O[C@@H]5O[C@H](C(=O)O)[C@@H](O[C@@H]6O[C@H](CO)[C@@H](O)[C@H](O)[C@H]6O)[C@H](O)[C@H]5O[C@@H]5O[C@H](CO)[C@@H](O)[C@H](O)[C@H]5O)[C@](C)(CO)C4CC[C@@]3(C)[C@]1(C)C[C@H]2O.C/C=C(\C)C(=O)O[C@H]1[C@H](OC(C)=O)[C@@]2(CO)C(CC1(C)C)C1=CCC3[C@@]4(C)CCC(O[C@@H]5O[C@H](C(=O)O)[C@@H](O[C@@H]6O[C@H](CO)[C@@H](O)[C@H](O)[C@H]6O)[C@H](O)[C@H]5O[C@@H]5O[C@H](CO)[C@@H](O)[C@H](O)[C@H]5O)[C@](C)(CO)C4CC[C@@]3(C)[C@]1(C)C[C@H]2O (stereo not given in full) [escin]
inactive: 1 nM -2.05% | 8.33 nM -1.77% | 100 nM -0.38% | 833.33 nM -4.84% | 10000 nM -27.8%

O=C1CN=C(c2cccc(Br)c2)c2oc3ccccc3c2N1
inactive: 1 nM -2.75% | 8.33 nM -1.3% | 100 nM -1.9% | 833.33 nM 0.38% | 10000 nM 0.75%

O=Nc1c(-c2c(O)[nH]c3ccccc23)[nH]c2ccccc12 [indirubin-3-monoxime]
inactive: 1 nM 0.43% | 8.33 nM 0.8% | 100 nM 1.06% | 833.33 nM 5.66% | 10000 nM 3.83%
